Experimental data as given in PubChem BioAssay (Tox21).
Inconclusive results are not listed. Unmarked numbers belong to inactive results. Calls follow the shape of the dose curve; as a rule, active = well fitted cell-killing curve with a large enough effect in the repeat runs (not every such curve was filed as active); inconclusive = weak or mixed curves, or effect the other way; inactive = no such curve, though single readings can be large or run the other way.

Experiment: qHTS assay to identify small molecule antagonists of the estrogen related receptor signaling pathway with the pleiotropic PPARgamma coactivator (PGC) from Tox21 10K library - cell viability counter screen (AID 1224840); also: nearly all actives have a fitted effect of over 40% in size
Conditions: PGC/ERR reporter cells viability, CellTiter-Fluor, 17.5 h; series mostly up to 92.4 µM; viability change, negative = cytotoxic: at the top concentration
Description: National Center for Advancing Translational Sciences [NCATS]
NIH Chemical Genomics Center [NCGC]
U.S. Environmental Protection Agency [EPA]
National Institutes of Environmental Health Sciences [NIEHS]
National Toxicology Program [NTP]
U.S. Food and Drug Administration [FDA]
Estrogen related receptors (ERRs), the first orphan nuclear receptors discovered, play an important role in the control of cellular energy metabolism. ERRs are required for high-energy production in response to the environmental challenges. The pleiotropic PPARgamma coactivator (PGC) is a major partner of ERR and a key regulator in energy homeostasis. Together they have been implicated in the etiology of metabolic disorders such as Type 2 diabetes and metabolic syndrome. ERR-alpha was also identified as an adverse marker for breast cancer progression; ERR-alpha-positive tumors have a poor prognosis. To screen and to identify environmental compounds that perturb the ERR and PGC/ERR signaling pathways could provide valuable information for potential therapeutic or preventive measures in the treatment of metabolic disease. To differentiate true PGC/ERR antagonists or agonist from cytotoxic substances, the assay is multiplexed with cell viability assay.
Tox21 Assay Protocol Summary:
The PGC/ERR cells were dispensed at 2,000 cells/5 ul/well in 1536-well white plates using a Multidrop dispenser. After the assay plates were incubated at a 37 C/5% CO2 incubator for 6 hours, 23 nL of compounds dissolved in DMSO, positive and negative controls or DMSO only was transferred to the assay plate by a pin tool. The plates were incubated at 37 C for 17.5 hours. 1 ul/well of CellTiter-Fluor reagent was added into the assay plates using a Flying Reagent Dispenser. After 30-minute incubation at 37 C/5% CO2, the fluorescence intensity in the plates was measured using a ViewLux plate reader.
% is scaled to controls: 0 for no effect and ±100 for the full control effect.

Row | Structure (SMILES) | viability change, negative = cytotoxic
1 | CCN(CCC#N)c1ccccc1 | 11.5%
2 | CNCc1ccccc1 | 2.03% [at 42.5 µM]
3 | Cc1cc(O)c2c(c1)C(=O)c1cccc(O)c1C2=O | -10.5% [at 42.5 µM]
4 | CN[C@@H]1[C@@H](O)[C@@H](O[C@@H]2[C@H](O)[C@H](O[C@H]3OC(CN)=CC[C@H]3N)[C@@H](N)C[C@H]2N)OCC1(C)O (stereo not given in full) | 22.7% [at 42.5 µM]
5 | c1ccc(CNc2ncnc3nc[nH]c23)cc1 | -0.159%
6 | CC(=O)OCCCc1ccccc1 | -1.68%
7 | O=C(O)/C=C/c1ccccc1 | 6.75%
8 | O=CN1CCOCC1 | 3.78%
9 | CCC(=O)OCCC(C)CCC=C(C)C (stereo not given) | -0.221%
10 | O=[Si]=O | 11.9%
11 | O=C(/C=C/c1ccccc1)NCCO | -1.34% [at 42.5 µM]
12 | O=C1c2ccccc2-c2ccccc21 | 2.1%
13 | C[Si]1(C)N[Si](C)(C)N[Si](C)(C)N1 | -1.09%
14 | CCS(=O)(=O)CCn1c([N+](=O)[O-])cnc1C | 11.9% [at 42.5 µM]
15 | CCCCCCCC/C=C\CCCCCCCC(=O)OC[C@@H](O)[C@H]1OC[C@H](O)[C@H]1O | -0.117%
16 | CC(=O)OC(C(=O)c1ccccc1)c1ccccc1 (stereo not given) | -9.67%
17 | C[N+](C)(C)CC(O)CCl (stereo not given) | 5.34%
18 | Cn1c(=O)c2c(ncn2CC2OCCO2)n(C)c1=O | 18.8% [at 42.5 µM]
19 | Nc1c(NC/C=C\COc2cc(CN3CCCCC3)ccn2)c(=O)c1=O | 8.26% [at 19 µM]
20 | CO[Si](CCCS)(OC)OC | 0.0312%

Row | Structure (SMILES) | viability change, negative = cytotoxic
21 | C[C@H](CCC(=O)NCC(=O)O)[C@H]1CC[C@H]2[C@@H]3[C@H](O)C[C@@H]4C[C@H](O)CC[C@]4(C)[C@H]3C[C@H](O)[C@]12C | -1.65%
22 | CCCCCCCC[Si](OCC)(OCC)OCC | 5.49%
23 | C=CCCCCCCCCCCC | 1.26% [at 8.39 µM]
24 | CC(C)COC(=O)CCCCC(=O)OCC(C)C | 2.15%
25 | Cc1nc2n(c(=O)c1CCN1CCC(C(=O)c3ccc(F)cc3)CC1)CCS2 | -4.67% [at 42.5 µM]
26 | CCCOC(=O)CCCCC(=O)OCCC | 3.79%
27 | CC(C)CCO | 10.5%
28 | O=C(CN1CCN(Cc2ccc3c(c2)OCO3)CC1)N1c2ccccc2Sc2ccccc21 | -1.55% [at 42.5 µM]
29 | CCC(O)C(C)(C)C (stereo not given) | -3.87%
30 | CCCCCCCCCOCC1CO1 (stereo not given) | -1.54%
31 | O=P(O)(O)OCC(O)CO (stereo not given) | -6.96% [at 42.5 µM]
32 | CN(C1CCCCC1)S(=O)(=O)c1ccccc1N | -10.5%
33 | CC(C)C(=O)Nc1cccc(C(F)(F)F)c1 | -3.89% [at 42.5 µM]
34 | COc1cc(C=O)ccc1OC(=O)C(C)C | 0.958%
35 | CC(=O)Nc1ccc(C)cc1 | 4.82%
36 | CN=C(NC#N)NCCSCc1csc(N=C(N)N)n1 | 4.88% [at 42.5 µM]
37 | CC(C)CCCC(C)CC=O (stereo not given) | 13.1%
38 | CCCCC(CC)COC(=O)c1ccccc1 (stereo not given) | -0.602%
39 | C/C=C(\C)C(=O)OCC/C=C\CC | 2.12%
40 | O=C(c1ccc2c(c1)C(=O)OC2=O)c1ccc2c(c1)C(=O)OC2=O | 1.8%
